The values below come from ChEMBL document CHEMBL3988442, “University of Dundee, Small-Polar-MMV Screening Library” (2021).

The structures appear in SMILES notation.

The target in assay [1] is T1, Aspartate--tRNA(Asp/Asn) ligase (Mycobacterium tuberculosis (strain ATCC 25618 / H37Rv)) (UniProt P9WFW3). Note: in the data most compounds retested in dose-response had high values.
T1 sequence (whole entry): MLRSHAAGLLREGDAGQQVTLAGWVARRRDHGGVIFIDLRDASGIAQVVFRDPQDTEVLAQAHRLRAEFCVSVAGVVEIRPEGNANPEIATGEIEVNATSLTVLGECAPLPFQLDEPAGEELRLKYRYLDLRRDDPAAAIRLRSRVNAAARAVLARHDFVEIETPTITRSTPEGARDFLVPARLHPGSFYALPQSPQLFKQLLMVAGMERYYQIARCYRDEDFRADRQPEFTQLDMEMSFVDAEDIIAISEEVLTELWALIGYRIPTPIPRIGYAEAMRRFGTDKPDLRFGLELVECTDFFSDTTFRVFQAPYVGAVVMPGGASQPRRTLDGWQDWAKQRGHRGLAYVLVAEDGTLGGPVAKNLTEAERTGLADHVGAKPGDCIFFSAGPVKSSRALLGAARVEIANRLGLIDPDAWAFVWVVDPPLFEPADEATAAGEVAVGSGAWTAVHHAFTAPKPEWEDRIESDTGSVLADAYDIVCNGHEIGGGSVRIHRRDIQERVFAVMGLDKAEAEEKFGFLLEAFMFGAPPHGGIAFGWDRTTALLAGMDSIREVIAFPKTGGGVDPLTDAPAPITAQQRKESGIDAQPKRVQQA
Description: Assay for Asp RNA synthetase-1 from Mycobacterium tuberculosis. The class given is functional. Details: scale not given: direction of the effect not stated beside the values. Particulars: 30 µM.

For assay [2], the target named is Shiga toxin 2 (Escherichia coli O157:H7) (UniProt P09385+P09386). The assay can be described thus: E. coli 0.157:H7 Shiga Toxin SOP - stx2 screening assay. The arrangement: scale not given: direction of the effect not stated beside the values. The assay is classed as functional. Particulars: 30 µM.

Regarding `CCOc1ncccc1C(=O)NCCN(CC)C1CC1`, the results for the Percent Effect in assay [1] and in assay [2] were 0.335% and 9.33%, respectively.
`CN(C)C(=O)CN1C(=O)CCC12CCN(Cc1ccc(F)cc1)CC2`: the Percent Effect in assay [1] was 1.43%; in assay [2] it was -5.2%.
As for `CCOc1ccc(-n2nnc(C(=O)O)c2-c2ccccn2)cc1`, the Percent Effect in assay [1] is 12%; in assay [2], -8.4%.
Turning to `Cc1nn(CC(=O)N2CCC(Nc3cccnn3)CC2)c(C)c1Cl`, the Percent Effect in assay [1] is -1.63%; in assay [2], -23.6%.
For `Cn1ccc(C(=O)N2CCN(CCc3ccccc3)CC2)cc1=O`, the Percent Effect in assay [1] is -1.76%; in assay [2], -19.1%.
For the compound `CC(C)n1c(C2CCCN(Cc3ccnn3C)C2)nc2ccccc21` (configuration not stated), the Percent Effect is -2.04% in assay [1] and 1.29% in assay [2].
As for `O=C1CC2(CCN(CC3CCOC3)CC2)CN1Cc1cc(F)cc(F)c1` (configuration not stated), the Percent Effect in assay [1] was -4.88%; in assay [2], 2.13%.
As to `Cc1cnn(CC2CCCN2Cc2coc(-c3cccs3)n2)c1` (configuration not stated), the Percent Effect was 1.41% in assay [1] and 4.89% in assay [2].
For `Cc1[nH]ncc1C(=O)N1CCN(CC(O)C(C)(C)C)CC1` (configuration not stated), in that order: 0.878% and 0.313%.
For `c1ccc(Cn2cc(CNC3CCc4ncnn4C3)cn2)cc1` (configuration not stated), in that order: -2.87% and -22.8%.
`Cc1cc(C(=O)N2CCCC(n3cncn3)C2)c(C)n1C1CC1` (configuration not stated): the Percent Effect in assay [1] was -2.4%; in assay [2], 9.3%.
Take `O=C(c1cnccn1)N1CCCC2(COCCN(CC3CC3)C2)C1` (configuration not stated): the Percent Effect in assay [1] was determined as 3.16%; in assay [2] it was 9.41%.
As to `CC(C)c1nnc2n1CCN(C(=O)CN1CCc3sccc3C1)C2`, the Percent Effect in assay [1] was -0.1%; in assay [2], -16.2%.
Turning to `Cc1cc(NC(=O)N(CC2CCOC2)C2CC2)no1` (configuration not stated), the values for the Percent Effect in assay [1] and in assay [2] were -10.9% and -2.82%, respectively.
As to `O=c1ccc(-c2ccccc2F)nn1CCN1CCCS1(=O)=O`, the Percent Effect in assay [1] was -1.45%; in assay [2] it was -0.28%.
In the case of `COCCc1noc(CNC2CCCN(c3cccnn3)C2)n1` (configuration not stated), the Percent Effect is -0.981% in assay [1] and -59% in assay [2].
With `Fc1ccc(OCCCN2CCOC(Cn3cncn3)C2)cc1` (configuration not stated), the Percent Effect was -6.13% in assay [1] and -10.5% in assay [2].
Regarding `CSCC(CCO)NC(=O)Nc1cc(C)ccc1C` (configuration not stated), the Percent Effect was 6.04% in assay [1] and -16.3% in assay [2].
For the compound `COCC1CC2(CCN(Cc3cnn(C)c3)CC2)CN1c1ncccn1` (configuration not stated), the results for the Percent Effect in assay [1] and in assay [2] were -0.238% and -22.6%, respectively.
For the compound `COCc1nc2cc(NCc3ccc(C)o3)ccc2o1`, the Percent Effect in assay [1] was 25.1%; in assay [2] it was -21.1%.
For `C[S+]([O-])c1nncn1CC(=O)c1cccc(Cl)c1` (configuration not stated), in that order: -0.917% and -33.8%.
Taken in the same sequence, the figures for `NC(=O)CN1CCC(C(=O)N2CCCC(OCc3cccnc3)C2)CC1` (configuration not stated) were -13.4% and 18%.
For `O=C(Nc1nncs1)NC1CCc2ccccc21` (configuration not stated), in that order: 1.46% and -33.6%.
For `O=C(c1ccc[nH]1)N1CCC(c2nccn2Cc2ccncc2)CC1`, the Percent Effect in assay [1] is 5.61%; in assay [2], -10.8%.
With `Cc1noc(C)c1CCC(=O)N1CCN(CCn2cccn2)CC1`, the Percent Effect in assay [1] was -5.26%; in assay [2] it was -11.4%.
For `c1nc2c(c(C3CC3)n1)CCN(Cc1ccc3c(c1)OCO3)CC2`, in that order: -2.19% and -20.6%.
Regarding `Cc1ccc(CNC(=O)Nc2nnc(C)s2)cn1`, the Percent Effect was 4.24% in assay [1] and -6.66% in assay [2].
Take `Cc1nc(C)n(C2CCCN(C(=O)CCc3ccncc3)C2)n1` (configuration not stated): the Percent Effect is -6.6% in assay [1] and 11.7% in assay [2].
Take `Cc1cc(C)c2cc(CNCC3CCCO3)c3nn(C)c(=O)n3c2c1` (configuration not stated): the Percent Effect was determined as 1.03% in assay [1] and 3.55% in assay [2].
In the case of `Clc1ccc(OCCN2CCN(CCn3cncn3)CC2)cc1`, the Percent Effect in assay [1] was -1.39%; in assay [2], -23.5%.
As for `COCc1nc(C(=O)N2CCCC2c2c(C)nn(C)c2C)cs1` (configuration not stated), the Percent Effect in assay [1] is -5.87%; in assay [2], -13.6%.
Taken in the same sequence, the figures for `CC(NC(=O)CCOc1ccccc1Cl)c1nnc2n1CCC2` (configuration not stated) were -1% and 22.6%.
Take `O=C(Nc1cccnc1)[C@H]1C[C@H]2OCC[C@H]2N(C(=O)c2ccsc2)C1`: the results for the Percent Effect in assay [1] and in assay [2] were 4.71% and -27.5%, respectively.
With `O=C(NC1CCCN(c2ncccn2)C1)c1ccoc1` (configuration not stated), the Percent Effect in assay [1] was -4.64%; in assay [2], -14.5%.
Turning to `CN(c1ccc(F)c(F)c1)S(=O)(=O)c1cc(C(=O)O)cs1`, the Percent Effect in assay [1] was 1.3%; in assay [2], 20.8%.
Consider `Cn1cc(CN2CCCn3cnc(COCC4CC4)c3C2)cn1`, for which the Percent Effect in assay [1] is 1.66%; in assay [2], -1.47%.
Take `Cc1noc([C@@H]2CCCN2C(=O)C2CCN(C(=O)C3CCC3)CC2)n1`: the Percent Effect in assay [1] is 6.9%; in assay [2] it was -35.4%.
On to `COCCn1cc(C(=O)N2CCCC2c2cc(C)no2)ccc1=O` (configuration not stated), for which the Percent Effect was -2.11% in assay [1] and 3.38% in assay [2].
In the case of `COc1ccc(CNCc2c(C)nn(C)c2N2CCOCC2)cc1`, the Percent Effect was -0.115% in assay [1] and 14.4% in assay [2].
`Cc1cnn(CC2CCCCN2C(=O)Cc2csc(C)n2)c1` (configuration not stated): the Percent Effect in assay [1] was -2.23%; in assay [2] it was 1.16%.
Turning to `Cc1nc(CCNC(=O)NC2CCN(c3ncccn3)CC2)cs1`, the figures for the Percent Effect in assay [1] and in assay [2] were -2.14% and -10%, respectively.
On to `CCn1nccc1CNC(=O)C(C)n1cc2c(n1)c(C)nn2C` (configuration not stated), for which the results for the Percent Effect in assay [1] and in assay [2] were -5.02% and -29.4%, respectively.
With `O=C(NCCN1CCCCC1)c1ccoc1`, the Percent Effect in assay [1] was 2.52%; in assay [2], -21.3%.
Consider `c1cc(OCc2ccc3c(c2)OCO3)ccc1CNC1CC1`, for which the Percent Effect was -1.47% in assay [1] and -108% in assay [2].
On to `CCn1ccnc1CN1CCOC(CNc2cccnn2)C1` (configuration not stated), for which the Percent Effect is -0.152% in assay [1] and -18.9% in assay [2].
`Cc1nc(CN(Cc2cccs2)C2CCS(=O)(=O)C2)oc1C` (configuration not stated): the Percent Effect in assay [1] is -1.77%; in assay [2] it was 34.6%.
`Cc1ccoc1-c1nnc(CN2CCCC(Cn3cncn3)C2)o1` (configuration not stated): the Percent Effect is 1.01% in assay [1] and -16.9% in assay [2].
With `CCc1c(C(=O)NCC2CCS(=O)(=O)C2)cnn1-c1ccc(C)cc1` (configuration not stated), the Percent Effect was -1.8% in assay [1] and -0.796% in assay [2].
As for `CCOCC1CN(C(=O)c2cscn2)Cc2nnn(CC3CC3)c21` (configuration not stated), the Percent Effect in assay [1] was -4.51%; in assay [2], -6.48%.
As to `CCN1CCC2(CC1)CC(NC(=O)N(C)C)c1cc(C)ccc12` (configuration not stated), the Percent Effect in assay [1] was 2.85%; in assay [2], -28.6%.
With `COc1ccc(CN2CCc3ncnc(OC(C)C)c3CC2)cc1`, the Percent Effect in assay [1] is 8.01%; in assay [2] it was -9.16%.
